VDR inhibitor: vitamin D3 receptor (human) inhibition. 0.93% of 400,000 active. Potency, µM, without a hit: max response, negative = inhibition, usual class: inhibitors. VDR-SRC2-3 peptide fluorescence polarization, 2 h; also: % is scaled to controls: 0 for no effect and ±100 for the full control effect
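Inhibition of the VDR/SRC2-3 peptide interaction is quantified by fluorescence polarization. Compounds (23 nl, pintool) incubate with the reagents for 2 hours at ambient room temperature.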
JMJD2A Tudor: blocks the human JMJD2A Tudor domain; AlphaScreen JMJD2A-Tudor / H3K4me3 peptide binding; Potency, µM (titrated, usually from 114 µM), for the others: at the top dose activity change, negative = inhibition, usual class: inhibitors; 4.4% of 390,000 active; AID 504339; also: % is scaled to controls: 0 for no effect and ±100 for the full control effect; nearly all actives have a fitted effect of over 50% in size
L3MBTL1 inh: blocks human L3MBTL1 | AID 485360 | AlphaScreen L3MBTL1–H3K9me1 peptide binding | Potency, µM (top dose mostly 57.1 µM), for the others: at the highest dose activity, negative = inhibition, actives largely listed as inhibitors | 0.66% of 230,000 active; also: % is scaled to controls: 0 for no effect and ±100 for the full control effect; nearly all actives have a fitted effect of over 60% in size
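L3MBTL1 (50 nM) pre-complexed 30 min with biotinylated H3(1-15)K9me1 peptide (75 nM), then compounds added for 30 min at room temperature; AlphaScreen streptavidin donor/nickel chelate acceptor beads (10 ug/mL final) read after 30 min dark incubation.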
PLK1 PBD block: inhibitors of human PLK1 polo-box domain binding. Potency, µM, for inactives: max response, negative = inhibition, usual class: inhibitors. 2.8% of 360,000 active. Plk1 PBD binding of FITC phosphopeptide, fluorescence polarization. AID 720504; also: series mostly up to about 57 µM; % is scaled to controls: 0 for no effect and ±100 for the full control effect; nearly all actives have a fitted effect of over 65% in size
Target sequence (P53350 whole entry, looked up, the tested form may be a part): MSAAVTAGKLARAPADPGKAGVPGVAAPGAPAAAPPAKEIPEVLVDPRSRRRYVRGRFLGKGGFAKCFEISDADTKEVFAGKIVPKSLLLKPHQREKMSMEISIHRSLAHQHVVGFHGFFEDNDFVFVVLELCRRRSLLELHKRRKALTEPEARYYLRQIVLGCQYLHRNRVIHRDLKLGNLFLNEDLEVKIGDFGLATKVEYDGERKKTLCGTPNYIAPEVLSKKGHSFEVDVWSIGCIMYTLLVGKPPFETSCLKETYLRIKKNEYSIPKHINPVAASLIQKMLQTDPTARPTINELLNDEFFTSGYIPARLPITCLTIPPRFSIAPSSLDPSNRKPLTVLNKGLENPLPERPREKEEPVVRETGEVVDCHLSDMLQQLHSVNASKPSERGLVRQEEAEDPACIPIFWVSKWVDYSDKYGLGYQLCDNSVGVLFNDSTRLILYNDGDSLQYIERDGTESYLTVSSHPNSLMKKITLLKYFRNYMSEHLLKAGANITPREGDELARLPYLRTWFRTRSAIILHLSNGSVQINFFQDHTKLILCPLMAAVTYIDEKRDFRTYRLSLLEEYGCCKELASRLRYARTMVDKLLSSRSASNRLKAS
BAZ2B block: inhibitors of human BAZ2B bromodomain. AlphaScreen BAZ2B-H3K14Ac peptide displacement. Potency, µM (series often up to 114 µM), for the others: at the top dose activity change, negative = inhibition, hits mostly inhibitors. 4.4% of 360,000 active. AID 504333; also: % is scaled to controls: 0 for no effect and ±100 for the full control effect; nearly all actives have a fitted effect of over 60% in size
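AlphaScreen luminescence quantifies BAZ2B engagement of H3K14Ac peptide; the protein and biotinylated peptide are both at 50 nM final, buffer PBS pH 7.4 with 0.01% Tween-20, all steps at room temperature.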
HP1b chromo inh: inhibitors of HP1-beta chromodomain binding to methylated histone tails. 0.56% of 390,000 active. Potency, µM (titrated, usually from 114 µM), without a hit: at the top dose activity change, negative = inhibition, hits mostly inhibitors. AlphaScreen HP1-beta / biotin-H3K9me3 peptide binding; also: nearly all actives have a fitted effect of over 70% in size
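HP1-beta protein (50 nM final) preincubated 30 min at room temperature with biotinylated H3(1-18)K9me3 peptide (50 nM) in PBS pH 7.4, 0.01% Tween-20, then compound added for 30 min. AlphaScreen streptavidin donor/nickel chelate acceptor beads (10 ug/mL final), 30 min dark, luminescence read.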
The depositor's hits bear a star; ? = inconclusive; · = no result given; [ ] = remark or other dose. Rows were chosen to be rich in hits. Some 6.9% of all compounds tested hit in one or more screens of this group. Calls follow the shape of the dose curve; as a rule, active = well fitted curve in the direction sought with a large enough effect; inconclusive = small, poorly fitted or top-dose-only effect, or another doubt; inactive = no such curve, though single readings can be large; an effect the other way counts as inactive or inconclusive. Potency is read from the fitted curve at half-maximal effect.

SMILES	VDR inhibitor	JMJD2A Tudor	L3MBTL1 inh	PLK1 PBD block	BAZ2B block	HP1b chromo inh
CCOc1ccc(N=c2scc(-c3ccccc3)n2CCO)cc1	0%	?	·	-6%	8.9µM*	?
COc1ccc(NC(=O)C(NS(=O)(=O)c2ccc3c(c2)CCCN3C(C)=O)C(C)C)c(OC)c1 (stereo not drawn)	38%	-24%	-2%	-9%	56µM*	7%
CCN(C(=O)Cn1ncc2c(=O)oc3ccc(C)cc3c21)c1cc(OC)ccc1OC	-8%	?	·	·	?	-1%
O=c1ccc(-c2ccc(S(=O)(=O)N3CCN(c4ccccc4)CC3)o2)n[nH]1	16%	-11%	·	-14%	-6%	28%
O=C(N1CCCCC1)N1CCN(C(c2ccccc2)c2ccccc2)CC1	-7%	-9%	·	-6%	-2%	19%
Cc1snc(S(=O)(=O)/C(C#N)=N/Nc2cccc(C(F)(F)F)c2)c1C#N	-10%	50µM*	·	?	?	-31%
N#CC1=C(N)C(C#N)(C#N)C(c2cccnc2)C2CCCC=C12 (stereo not drawn)	·	·	-9%	·	-22%	·
O=C(Nc1ccc(F)cc1)c1ccc(-n2cnnc2)cc1	2%	-18%	·	·	53%	61%
O=C(Cc1ccsc1)Nc1ccccc1F	?	?	·	27µM*	-20%	-13%[57 µM]
CCCNC(=O)c1ccc(-c2nc(CS(=O)(=O)c3ccc(C)cc3)c(C)o2)cc1	2%	-28%	·	·	-12%	-17%
O=C(CCS(=O)(=O)c1ccc(F)cc1)Nc1nc(-c2ccncc2)cs1	?	-35%	·	12µM*	-24%	?
O=C(O)c1ccc(CSCc2ccccc2Cl)o1	?	-15%	·	21µM*	-19%	37%
Fc1cc2nccnc2cc1N1CCSCC1	0%	-9%	-10%	-5%	17%	38%
CCOc1ccc(N(CC)S(=O)(=O)N2CCCC(C(=O)NCc3ccccc3OCC)C2)cc1 (stereo not drawn)	6%	-13%	·	·	-12%	38%
O=C(NCC(c1ccccc1)c1ccccc1)c1nn(-c2ccccc2F)nc1CO	10%	-20%	·	·	6%	39%
O=C(O)c1ccccc1C(=O)NCCc1c(C(=O)O)[nH]c2ccc(F)cc12	-11%	-13%	0%	-18%	-13%	4%
COc1cccc(CNS(=O)(=O)c2ccc(-n3cnnn3)c(C)c2)c1	-5%	-8%	·	-24%	-1%	48%
O=C(CCS(=O)(=O)c1nc(-c2cccs2)cc(C(F)(F)F)n1)Nc1ccc(OC(F)(F)F)cc1	14µM*	-8%	·	·	11%	23%
O=C(/C=C/c1cccc(O)c1)c1cccnc1	56µM*	-14%	·	?	12%	3%
CCOC(=O)c1cc(S(=O)(=O)Nc2ccccc2)[nH]n1	20%	?	·	·	79µM*	17%[57 µM]
Cc1ccccc1CN1CCN(C(=O)c2cccc3ccccc23)CC1	-9%	25µM*	-1%	4%	56µM*	?
CCCc1nc(SCc2cc(=O)c3ccc(C)c(C)c3[nH]2)n[nH]1	4%	-14%	·	·	16%	16%[57 µM]
O=C(/C=C/c1ccccc1)Nc1scc(-c2ccccc2)c1C(=O)O	-5%	-20%	-7%	-14%	-13%	16%
Nc1c(Cl)c(Cl)nc(C(=O)OCC(=O)N2CCCC2=O)c1Cl	-24%	-31%	0%	-14%	3%	21%
Nc1ncc(Br)cc1S(=O)(=O)Nc1cc(C(F)(F)F)cc(C(F)(F)F)c1	?	-24%	·	30µM*	-13%	12%[57 µM]

Source: PubChem BioAssay
